High-throughput results (PubChem BioAssay)
FLuc modulator = counter-screen for miR-21 project: firefly luciferase inhibitors or activators | P08659 | purified FLuc, Km substrates, luminescence inhibition | Potency, µM (titrated, usually from 57.5 µM), hits mostly inhibitors | 360,000 tested, 6.9% active; further: nearly all actives have a fitted effect of over 55% in size
Target sequence (P08659 whole entry, looked up): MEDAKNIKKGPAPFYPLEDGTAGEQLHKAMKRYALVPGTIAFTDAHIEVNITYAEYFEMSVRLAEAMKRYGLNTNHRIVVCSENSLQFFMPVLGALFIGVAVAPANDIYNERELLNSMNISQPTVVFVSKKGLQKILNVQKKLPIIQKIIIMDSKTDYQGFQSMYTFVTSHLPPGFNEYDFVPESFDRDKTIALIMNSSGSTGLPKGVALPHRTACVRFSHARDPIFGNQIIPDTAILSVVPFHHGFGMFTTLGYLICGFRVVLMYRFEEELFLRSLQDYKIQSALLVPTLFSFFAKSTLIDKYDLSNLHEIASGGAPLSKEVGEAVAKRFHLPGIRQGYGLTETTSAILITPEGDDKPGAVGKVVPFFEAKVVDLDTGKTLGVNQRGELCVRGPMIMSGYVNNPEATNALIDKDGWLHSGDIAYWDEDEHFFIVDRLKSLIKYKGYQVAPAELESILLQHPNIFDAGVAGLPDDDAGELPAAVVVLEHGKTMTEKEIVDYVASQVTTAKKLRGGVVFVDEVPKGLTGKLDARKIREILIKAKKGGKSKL
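Purified P. pyralis luciferase, 10 nM final, with Km-level 10 uM D-luciferin and 10 uM ATP in 50 mM Tris acetate pH 7.5, 10 mM Mg acetate, 0.01% Tween-20, 0.05% BSA; 6-point qHTS titration about 60 µM downward; luminescence read.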
ELG1 genotoxic = inducers of genotoxicity in HEK293T ELG1-luciferase cells; HEK293T ELG1-luciferase reporter, luminescence, 16 h; Potency, µM (highest dose often 46 µM), hits mostly activators; 330,000 tested, 1.3% active; AID 504466; further: nearly all actives have a fitted effect of over 60% in size
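HEK293T cells expressing luciferase-tagged ELG1 were treated with compound or DMSO for 16 hr at 37°C. Luciferase activity was then read after 30 min with ONE-Glo at room temperature; rising signal flags genetic stress.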
SMN2 splice enh = increases expression of the SMN2 splice variant. HEK293 SMN2-luciferase splicing reporter, luminescence, 30-36 h. Potency, µM (top dose mostly 46.1 µM), usual class: activators. 210,000 tested, 2.8% active; further: nearly all actives have a fitted effect of over 55% in size
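HEK293 cells carry an SMN2 […]–luciferase reporter in which exon 7 inclusion puts luciferase in frame. Cells were plated 10-12 h before compound addition, then incubated 30-36 h at 37C. ONE-Glo luminescence was read; sodium butyrate at 4.5 mM final served as control.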
NPC1 promoter act = activates the NPC1 promoter; Huh7 NPC1 promoter luciferase reporter, 24 h; Potency, µM (series often up to 9.22 µM), actives largely listed as activators; 320,000 tested, 2.4% active; AID 485313; further: nearly all actives have a fitted effect of over 60% in size
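Compounds in DMSO were transferred onto Huh7 NPC1-luciferase reporter cells pre-incubated 2 h; after 24 h at 37 °C, Amplite reagent was dispensed and luminescence recorded 10 min later.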
Rab9 prom act = Rab9 promoter activation; Huh7 Rab9 promoter-luciferase reporter, luminescence, 24 h; 320,000 tested, 2.8% active; Potency, µM (doses to about 9.22 µM), usual class: activators; further: nearly all actives have a fitted effect of over 60% in size
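Luminescence from Amplite-detected luciferase (10 minutes, ambient) reports Rab9 promoter activation. Before that, stable Rab9-luciferase Huh7 cells (1500/well, reduced-serum OP-MEM I plus 10% FBS) were exposed to compound for 24 hours at 37C.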
Of the large screens only hits and unclear results are named; the others gave an inactive call. Sampled rows, rich in hits. Any-hit rate of the full collection: about 7.5%. The call rests on the fitted dose curve; in most records, active means well fitted curve in the direction sought with a large enough effect; inconclusive means small, poorly fitted or top-dose-only effect, or another doubt; inactive means no such curve, though single readings can be large; an effect the other way counts as inactive or inconclusive.

Cc1ccsc1/C=N/n1c(COc2ccccc2)n[nH]c1=S	none
N#Cc1c(NC(=O)c2ccccc2)sc2c1CCCCC2	FLuc modulator inconclusive, ELG1 genotoxic inconclusive, SMN2 splice enh 0.63µM, NPC1 promoter act 0.79µM, Rab9 prom act 0.56µM
Cc1ccc(-c2cc(C(=O)N/N=C/C=C/c3ccccc3)n[nH]2)s1	FLuc modulator 9.53µM
NC(=O)C1CCN(CC(=O)N2N=CCC2c2ccccc2)CC1 (centres undefined)	none (no result: SMN2 splice enh)
Cc1ccsc1/C=N\Nc1cn[nH]c(=O)c1Cl	ELG1 genotoxic 21µM
Cc1ccccc1NC(=O)CSc1nc(O)cc(=O)n1C	none (no result: SMN2 splice enh)
NC(=O)CC(NC(=O)c1cccc(Br)c1)c1ccc(N2CCN(c3ccccn3)CC2)c([N+](=O)[O-])c1 (centres undefined)	none (no result: SMN2 splice enh)
COc1ccccc1C(=O)Nc1ccccc1SC(=O)c1ccccc1OC	FLuc modulator 5.36µM, ELG1 genotoxic 11.6µM, NPC1 promoter act inconclusive, Rab9 prom act inconclusive (no result: SMN2 splice enh)
CCOC(=O)N1CCC(NC(=O)c2cc3c(=O)[nH]c4ccccc4c3n2C)CC1	none (no result: SMN2 splice enh)
COc1ccc(NC(=O)C(C)Sc2cc(-c3ccccc3)nc(C)n2)cc1Cl (centres undefined)	none (no result: ELG1 genotoxic, SMN2 splice enh, NPC1 promoter act, Rab9 prom act)
O=C(N/N=C/c1cccnc1)c1cc(-c2ccccc2)nc2ccccc12	FLuc modulator 11µM (no result: SMN2 splice enh)
C/C(=N\Nc1cc(C)nc(-c2ccccc2O)n1)c1ccccc1	FLuc modulator 9.53µM
COc1ccc(NC(=O)COC(=O)CCCOc2ccc(Cl)cc2Cl)cc1Cl	FLuc modulator 15.1µM
Nc1nc2c(c(=O)[nH]1)CN(c1ccc(S(N)(=O)=O)cc1)CN2	none (no result: FLuc modulator, ELG1 genotoxic, NPC1 promoter act, Rab9 prom act)
O=S(=O)(c1ccc(Cl)cc1)N1CCN(C(=S)NCC2CCCO2)CC1 (centres undefined)	none (no result: SMN2 splice enh)
COc1ccc(Nc2nnc(-c3ccc(O)cc3)c3ccccc23)cc1	FLuc modulator 24µM, ELG1 genotoxic inconclusive
C/C(=N\NC(=O)c1nn(C)c(C)c1Br)c1ccc(NC(=O)c2ccccc2F)cc1	SMN2 splice enh inconclusive
O=C(O)CC(NC(=O)c1sc2ccccc2c1Cl)c1ccc(OC2CCCC2)cc1 (centres undefined)	FLuc modulator 15µM
COCC(C)N1CCC(n2nccc2NC(=O)CCCc2ccccc2)CC1 (centres undefined)	none (no result: SMN2 splice enh)
CCSc1nnc(NC(=O)c2cc(C)oc2C)s1	FLuc modulator 16.9µM, ELG1 genotoxic 7.31µM, SMN2 splice enh 11.2µM, NPC1 promoter act inconclusive, Rab9 prom act inconclusive
Cc1ccc(NC(=O)CC(NC(=O)c2ccccc2Cl)c2ccccc2)nc1 (centres undefined)	ELG1 genotoxic inconclusive (no result: SMN2 splice enh)
Cn1c(C2CCCCC2)nc2cc(N)ccc21	none (no result: SMN2 splice enh)
Cc1cccn2c(N)c(-c3ccccc3)nc12	FLuc modulator 10.7µM, ELG1 genotoxic inconclusive, NPC1 promoter act inconclusive, Rab9 prom act 3.55µM
COc1ccc(CNc2nc(NCc3ccc(OC)cc3)n(C(=O)c3ccccc3[N+](=O)[O-])n2)cc1	none
CCn1nc(C)c(/C=N/NC(=O)c2c[nH]c3ccccc23)c1C	FLuc modulator inconclusive, ELG1 genotoxic inconclusive, SMN2 splice enh 17.8µM, NPC1 promoter act inconclusive, Rab9 prom act 3.55µM
COC(=O)c1ccc(COc2cccc(OC)c2)o1	FLuc modulator inconclusive, ELG1 genotoxic 23µM
COc1ccc(OCCCn2c(=O)oc3ccc(C)cc32)cc1	SMN2 splice enh inconclusive (no result: ELG1 genotoxic, NPC1 promoter act, Rab9 prom act)
CC(=O)Nc1ccc2[nH]c3ccccc3c2c1	FLuc modulator 19µM (no result: SMN2 splice enh)
Cc1scc(C(=O)N/N=C/c2ccc(Cl)s2)c1C	FLuc modulator 3µM, ELG1 genotoxic inconclusive, SMN2 splice enh 18µM, NPC1 promoter act 3.5µM, Rab9 prom act 2.2µM
CC(C)c1c(C(=O)N/N=C/c2cccs2)nnn1-c1nonc1N	FLuc modulator 17µM (no result: SMN2 splice enh)
Cc1cccc(C)c1NC(=O)CSc1ncnc2[nH]ncc12	none (no result: FLuc modulator, SMN2 splice enh, NPC1 promoter act, Rab9 prom act)
CCc1ccc(NC(=O)c2cnccn2)cc1	FLuc modulator 5.4µM, ELG1 genotoxic inconclusive, NPC1 promoter act 1.3µM, Rab9 prom act 1.3µM (no result: SMN2 splice enh)
COc1ccc(-c2cc3c(=O)n(CC(=O)NCCCc4ccccc4)ncn3n2)cc1	FLuc modulator inconclusive, ELG1 genotoxic inconclusive, NPC1 promoter act 2.8µM, Rab9 prom act 4µM (no result: SMN2 splice enh)
COc1ccc(N2CCN(CC(O)COc3ccc(C(C)C)c(C)c3)CC2)cc1 (centres undefined)	none (no result: ELG1 genotoxic, NPC1 promoter act, Rab9 prom act)
O=C(O)C(Cc1ccccc1)N1C(=O)/C(=C/C=C/c2ccco2)SC1=S (centres undefined)	FLuc modulator inconclusive (no result: SMN2 splice enh)
CCCCN1C(=O)C(=O)N(c2ccccc2)C1=S	FLuc modulator 12µM, ELG1 genotoxic inconclusive, SMN2 splice enh 11µM, NPC1 promoter act 3.2µM, Rab9 prom act 3.5µM
Cc1cc(N/N=C/c2ccc(O)cc2O)nc(N2CCOCC2)n1	FLuc modulator 7.57µM (no result: SMN2 splice enh)
